From PubChem BioAssay AID602449 (Sanford-Burnham Center for Chemical Genomics, 2012)
The whole screen tested about 360,000 compounds, of which about 5,000 (1.4%) were called active. The sample holds actives, similar compounds and a random draw of the others, so the mix is not that of the screen.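 Rule for the calls: active = inhibition of 50% or more, scaled per plate between neutral and stimulator controls; inactive = the rest.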

Assay: blockers of Ca2+-induced mitochondrial swelling – biochemical, isolated mouse mitochondria, absorbance, primary screen (AID 602449);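 note: 0% = DMSO wells given calcium and 100% = 1 mM EGTA wells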
Settings: 30 min, at 10 µM, active compounds read high

SMILES	inhibition
CCN(CC)S(=O)(=O)c1ccc(N(C)Cc2cccc(OC)c2OC)nc1	3.9% (inactive)
COC(=O)[C@@]12C[C@@H](CC(=O)NCCCCc3ccccc3)C(=O)N(Cc3ccccc3)C1=CCC(C)(C)C2	-0.7% (inactive)
CC(=O)c1c(C)oc2ccc(NS(=O)(=O)c3ccc(C(=O)O)cc3)cc12	0.1% (inactive)
O=C(Nc1nc2c(F)cc(F)cc2s1)C1COc2ccccc2O1 (configuration not stated)	63.7% (active)
CCOC(=O)c1ccc[n+](CC(=O)Nc2ccccc2OC(F)F)c1	-3.5% (inactive)
CCNS(=O)(=O)c1ccc(NC(=O)c2cncc(Br)c2)cc1	-1.5% (inactive)
COc1ccc(/C=C/c2nnc(NC(=O)C(C)C)s2)cc1	2.7% (inactive)
N=c1n(CCc2ccccc2)c2ccccc2n1Cc1ccccc1F	8.3% (inactive)
CC(=O)Oc1ccc(OC(C)=O)c2c1C1C=CC2CC1	-0.2% (inactive)
CCO[C@H]1OC(C(=O)O)=C[C@@H](C2CCCCC2)[C@@H]1CCCO	-1.5% (inactive)
Cc1cc(OCCCC(=O)NCCN2C(=O)S/C(=C\c3cccnc3)C2=O)ccc1Cl	84.3% (active)
COc1ccc(NC(=O)CN(C)C(=O)c2cccc(S(=O)(=O)N3CCN(c4ccccc4)CC3)c2)cc1	1.3% (inactive)
CC1(C)C2CCC1(CS(=O)(=O)NCCc1c[nH]c3ccccc13)C(=O)C2 (configuration not stated)	0.4% (inactive)
CC(NC(=S)Nc1ccccc1)C(c1cccs1)N1CCOCC1 (configuration not stated)	0.1% (inactive)
CC(C)Cc1nnc(NC(=O)CCC(=O)Nc2ccc3cn[nH]c3c2)s1	2% (inactive)
CC[C@H]1OC(=O)[C@H](C)[C@@H](O[C@H]2C[C@@](C)(OC)[C@@H](O)[C@H](C)O2)[C@H](C)[C@@H](O[C@@H]2O[C@H](C)C[C@H](N(C)C)[C@H]2O)[C@](C)(O)C[C@@H](C)[C@@H]2N[C@@H](COCCOC)O[C@H]([C@H]2C)[C@]1(C)O	-2.3% (inactive)
CCCS(=O)(=O)N1CCCC(C(=O)NCCN2CCCCC2C)C1 (configuration not stated)	-1.3% (inactive)
CC(C)c1ccc(NC(=S)NC2CC3C=CC2C3)cc1 (configuration not stated)	73.8% (active)
Cc1cc(C(=O)OCC(=O)Nc2nnc(C(C)C)s2)c2ccccc2n1	22.9% (inactive)
Cc1nc2c(OCc3cccc(Cl)c3)cccn2c1N(C)CC1CC1	88.2% (active)
CN1CCN(c2ccc([N+](=O)[O-])c(Sc3nc4ccccc4[nH]3)c2)CC1	-0.9% (inactive)

SMILES	inhibition
Cc1ccc(-c2nc(-c3cccnc3)sc2CC(=O)Nc2ccc(C)c(Cl)c2)cc1	93.3% (active)
O=S(=O)(CCc1nc2ccccc2o1)c1ccc(Cl)cc1	-1.2% (inactive)
O=C(CSCc1ccc(Br)cc1)Nc1ccc(S(=O)(=O)N2CCCCCC2)cc1	58.6% (active)
Cc1ccc(-n2c(C)cc(C(=O)CSc3nnc4ccccn34)c2C)cc1	5% (inactive)
Fc1cc(F)c2nc(Nc3nc4c(F)cccc4s3)sc2c1	94.3% (active)
COc1ccc(/C=C(/CC(=O)Nc2ccc(C)cc2)c2nc3ccccc3s2)cc1	52.2% (active)
CCc1ccc(NC(=O)Nc2ccncc2)cc1	63.6% (active)
COc1cccc(CNc2ncc(-c3ccccc3)n2C)c1	2% (inactive)
COCCOCCn1cnc2ccccc21	-0.6% (inactive)
COCCN(C(=O)CCC(=O)Nc1nccs1)C(C(=O)NC(C)(C)C)c1ccc(Cl)cc1 (configuration not stated)	0.1% (inactive)
N/C(=N\S(=O)(=O)c1cc(C(F)(F)F)cc(C(F)(F)F)c1)c1cccs1	35.4% (inactive)
CC(C)S(=O)(=O)c1csc(NC(=O)Nc2ccc(Cl)cc2)c1Cl	88.8% (active)
COc1ccc(C(C)(O)c2nc(-c3cc(F)cc(F)c3)cs2)cc1 (configuration not stated)	1.2% (inactive)
Cc1c(C(=O)NCC2CC2)sc(=O)n1Cc1cccc(F)c1	-2.3% (inactive)
Cc1ccc(C)c(NC(=O)C2CC(=O)N(C(C)C)C2)c1 (configuration not stated)	-0.7% (inactive)
CCCCn1c(N)c(N(CC(C)C)C(=O)c2cccc(S(=O)(=O)N3CC(C)OC(C)C3)c2)c(=O)[nH]c1=O (configuration not stated)	6.1% (inactive)
COc1ccc(Cl)cc1C(=O)NNC(=S)NC1CCCC1	-0.5% (inactive)
Cc1nn(-c2ccccc2)c(CC(C)(C)C(=O)O)c1C(=O)O	-5.4% (inactive)
Nc1ncnc2c1ncn2[C@@H]1O[C@H](CNCc2cccn2-c2nccs2)[C@@H](O)[C@H]1O	-2.5% (inactive)
CCc1ccc(NC(=O)N[C@H](C(=O)O)C(C)CC)cc1 (some centres not stated)	-1.3% (inactive)
Cc1cc2cc3n(c2nn1)N=C(Cl)CC3	0.9% (inactive)

SMILES	inhibition
COc1cc(NS(=O)(=O)c2ccc(NC(=S)NC(=O)c3ccccc3)cc2)nc(OC)n1	-1.6% (inactive)
COCCNc1nc(NCc2ccc(NC(C)=O)cc2)c2sccc2n1	-1.4% (inactive)
CCCCCOc1ccc(CSC2=NCCN2)cc1[N+](=O)[O-]	-1.4% (inactive)
CCCCOc1ccc(CSC(=N)N)cc1[N+](=O)[O-]	112% (active)
O=[N+]([O-])c1ccc(N=NNc2ccc([N+](=O)[O-])cc2)cc1	21.4% (inactive)
CCOC(=O)N1CCN(C(=O)Cc2ccc(-n3c(=S)[nH]c4ccccc4c3=O)cc2)CC1	-1.2% (inactive)
COc1cc(C)c(Cl)cc1S(=O)(=O)n1ccnc1	0.5% (inactive)
CC1CCN(C(=O)c2ccccc2NC(=O)Cc2ccccc2)CC1	2% (inactive)
CC1=C(C(=O)N2CCOCC2)CC(CC(=O)NCc2cccc3ccccc23)C(=O)N1CCC1=CCCCC1 (configuration not stated)	-2.5% (inactive)
Clc1ccccc1Nc1nc(NCc2cccs2)nc2ccsc12	3% (inactive)
O=C(c1ccccn1)c1ncc(C(F)(F)F)cc1Cl	-0.8% (inactive)
CCOC(=O)C1CCN(C(=O)Cc2c(C(=O)O)[nH]c3ccccc23)CC1	0.3% (inactive)
Cc1ccc(CNC(=O)CCC(=O)N2CC(C)Sc3ccccc32)cc1 (configuration not stated)	-1.8% (inactive)
Brc1ccc(Nc2c3c(nc4ncnn24)CCC3)cc1	-4.1% (inactive)
CC(C)(C)c1nnc(NC(=O)C2c3ccccc3Oc3ccccc32)s1	6.5% (inactive)
COC(=O)c1ccc(CNC(=O)C2CCC(=O)N(Cc3cccc(F)c3)C2)cc1 (configuration not stated)	-0.2% (inactive)
CN1CCN(c2ncc3c(n2)CC(c2ccccc2F)CC3=O)CC1 (configuration not stated)	1.4% (inactive)
O=C(Nc1nnc(SCc2c(Cl)cccc2Cl)s1)C1CCCO1 (configuration not stated)	-1.4% (inactive)
CN(C)CCCN1C(=O)CSC1c1ccc([N+](=O)[O-])cc1 (configuration not stated)	-0.2% (inactive)
CN(CC(=O)Nc1ccc(S(=O)(=O)N2CCCC2)cc1)Cc1ccc(Cl)c(Cl)c1	3.3% (inactive)
